The text below walks through data of PubChem BioAssay (NCATS).

“And” between values parts separate entries of the source, which are not always exact repeats. Equal entries are not always repeated. Records with an inconclusive call do not appear. The source made the active and inactive calls. Unless noted, calls follow the shape of the dose curve; as a rule, active = well fitted curve in either direction with a large enough effect (not every such curve was filed as active); inconclusive = small, poorly fitted or top-dose-only effect, or another doubt; inactive = flat fitted curve, though single readings scatter.

Assay [1] in a line: AP1 Signaling Pathway (AID 357). Also: % is scaled to controls: 0 for no effect and ±100 for the full control effect. To be noted: ME-180 AP-1-bla reporter, EGF-induced, beta-lactamase ratio, 5 h. The gist of the method: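 ME-180 cells with beta-lactamase reporter under AP-1 response element, stimulated with EC50 EGF; compounds tested in titration series, 5 h at 37 °C. CCF4 substrate added 2.5 h at room temperature; 460/530 nm emission ratio gave %activity and AC50.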

In assay [2] the target is Cytochrome P450 1A2 (Homo sapiens) (UniProt P05177). Kind of assay: p450-cyp1a2 (AID 410; calls by dose curve;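 also: -100% = full effect of reference inhibitor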). To be noted: recombinant CYP1A2, luciferin-ME demethylation, luminescence; series mostly up to 57 µM. The gist of the method: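 20nM CYP1A2 with 100uM Luciferin-ME (at Km) in 100mM KPO4; compound preincubated 10 min, NADPH regeneration added, 60 min at room temperature. Luciferin quantified by luminescence after detection reagent; normalized to 57 uM furafylline.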
Sequence of Cytochrome P450 1A2 (Homo sapiens) (P05177 whole entry, looked up): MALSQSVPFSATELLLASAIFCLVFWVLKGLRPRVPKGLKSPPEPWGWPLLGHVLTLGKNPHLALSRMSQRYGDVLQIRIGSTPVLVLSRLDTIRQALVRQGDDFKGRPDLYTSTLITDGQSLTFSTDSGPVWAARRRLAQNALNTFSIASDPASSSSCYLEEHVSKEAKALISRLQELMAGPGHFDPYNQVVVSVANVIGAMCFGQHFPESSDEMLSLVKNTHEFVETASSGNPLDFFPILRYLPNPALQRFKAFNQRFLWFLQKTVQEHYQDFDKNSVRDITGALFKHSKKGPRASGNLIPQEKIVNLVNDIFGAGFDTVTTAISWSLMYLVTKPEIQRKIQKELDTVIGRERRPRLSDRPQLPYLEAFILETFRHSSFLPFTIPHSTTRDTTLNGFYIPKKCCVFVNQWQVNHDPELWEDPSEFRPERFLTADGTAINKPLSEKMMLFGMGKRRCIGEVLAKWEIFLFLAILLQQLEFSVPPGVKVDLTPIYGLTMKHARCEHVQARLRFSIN

The nature of assay [3]: NFAT Signaling Pathway (AID 444).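 Also: carbachol stimulus at about its EC50 of 1 µM final; % is scaled to controls: 0 for no effect and ±100 for the full control effect.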 To be noted: Jurkat NFAT-bla M1, carbachol, beta-lactamase ratio, 5 h. The gist of the method: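 Jurkat cells carrying an NFAT-driven β-lactamase reporter and co-transfected muscarinic M1 receptor were treated with compound plus carbachol (1 uM final, an EC50 level) for 5 h at 37 °C. CCF4 loading followed for 1 h at RT; 460/530 nm ratio gave %activity.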

The nature of assay [4]: Stat Signaling Pathway (AID 446).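 Also: ME-180 cervical cancer cells given 40 pM IL-6 alongside compound; SIE-controlled beta-lactamase reporter measured as 460/530 nm FRET emission ratio; % is scaled to controls: 0 for no effect and ±100 for the full control effect.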 To be noted: ME-180 (cervical carcinoma) SIE beta-lactamase reporter, IL-6 stimulated, 5 h. The procedure, abridged:
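IL-6/STAT signaling read in ME-180 cells via an SIE beta-lactamase reporter. Stimulus was 40 pM IL-6 (its AC50) for 5 hrs, so both activation and inhibition register.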

Assay [5] concerns the target Mitogen-activated protein kinase 10 (Mus musculus) (UniProt Q61831). Kind of assay: JNK3 AlphaScreen Assay (AID 530).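 Also: kinase came from lysate of stimulated human HepG2 cells; signal reports phosphorylation of biotinylated GST-cJun 1-79 at Ser73 with 10 µM ATP; % is scaled to controls: 0 for no effect and ±100 for the full control effect.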 To be noted: JNK3 lysate, c-Jun phosphorylation; series mostly up to 57.1 µM. The gist of the method: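 Inhibitors reduce antibody binding to phosphorylated biotin-cJun, lowering AlphaScreen luminescence. Lysates from HepG2 cells pre-activated by IL-1beta plus TNF-alpha supplied JNK3; compounds were titrated.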

In assay [6] the target is 3',5'-cyclic-AMP phosphodiesterase 4B (Homo sapiens) (UniProt Q07343). In words: qHTS Assay for Inhibitors of PDE-IV (AID 607; active = well fitted activation curve with a large enough effect in the main read-out, with a control signal flat, not every such curve was filed as active; also: % of control where 0% means no effect). To be noted: HEK293 ACTOne CNG channel cells, membrane potential fluorescence; series mostly up to 22.9 µM. The procedure, abridged: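 Live HEK293 cells with a modified cyclic nucleotide-gated (CNG) channel report intracellular cAMP via membrane-potential dye fluorescence (ex 535/em 590 nm). Endogenous PDE-IV was targeted. Compounds were tested at up to 22.9 uM final; RO 20-1724 100 uM served as control.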
Sequence of 3',5'-cyclic-AMP phosphodiesterase 4B (Homo sapiens) (Q07343 whole entry, looked up): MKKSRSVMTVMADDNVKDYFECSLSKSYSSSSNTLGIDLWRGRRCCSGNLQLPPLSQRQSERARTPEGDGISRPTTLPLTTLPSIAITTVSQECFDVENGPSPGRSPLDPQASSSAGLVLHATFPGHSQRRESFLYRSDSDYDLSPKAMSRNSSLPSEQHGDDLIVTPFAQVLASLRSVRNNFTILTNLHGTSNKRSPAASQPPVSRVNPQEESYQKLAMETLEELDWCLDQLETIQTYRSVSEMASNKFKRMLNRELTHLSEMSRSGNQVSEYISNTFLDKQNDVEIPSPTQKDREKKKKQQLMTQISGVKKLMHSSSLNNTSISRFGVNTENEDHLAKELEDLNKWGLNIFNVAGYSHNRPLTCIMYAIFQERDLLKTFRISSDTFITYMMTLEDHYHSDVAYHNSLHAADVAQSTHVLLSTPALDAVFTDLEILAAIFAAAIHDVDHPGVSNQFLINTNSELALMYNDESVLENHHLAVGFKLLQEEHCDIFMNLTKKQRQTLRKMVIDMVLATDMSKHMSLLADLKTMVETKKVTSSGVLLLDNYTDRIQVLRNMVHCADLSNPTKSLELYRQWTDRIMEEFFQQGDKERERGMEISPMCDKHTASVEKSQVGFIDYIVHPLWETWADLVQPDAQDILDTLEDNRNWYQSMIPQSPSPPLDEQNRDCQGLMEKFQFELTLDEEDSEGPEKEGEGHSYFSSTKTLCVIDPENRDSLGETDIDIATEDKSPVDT

Assay [7] has as its target Guanine nucleotide-binding protein G(i) subunit alpha-1 (Homo sapiens) (UniProt P63096). In words: qHTS Assay for Inhibitors of RGS12 GoLoco Motif Activity (Green Fluorophore) (AID 879; active = well fitted curve in the direction sought with a large enough effect; an effect the other way counts as inactive or inconclusive;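 also: 0% = labeled peptide with Gαi1 and full inhibition = labeled peptide alone without protein; negative values mean loss of peptide binding seen as reduced polarization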). To be noted: Galphai1/FITC-RGS12 GoLoco peptide, fluorescence polarization; series mostly up to 57.1 µM. The procedure, abridged: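 Fluorescence polarization assay: 50 nM Gαi1 with 10 nM FITC-labeled RGS12 GoLoco peptide in 10 mM Tris pH 7.5, 150 mM NaCl, 0.1 mM GDP, 0.05% NP40, 10 min at room temperature with compound.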

The nature of assay [8]: qHTS Assay for Lipid Storage Modulators (AID 1519; calls by dose curve). To be noted: Drosophila S3 cells, BODIPY lipid droplet/cell ratio, laser cytometry, cells loaded with oleic acid; for activity change, negative = inhibition: at 25.7 µM (top of the series). The procedure, abridged:
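Cells seeded at 5,000 per well were treated with compounds over a concentration series and loaded with oleic acid (400 uM, as added). Lipid droplet fluorescence (488 nm excitation, 500-530 nm channel) was read by laser-scanning cytometry and normalized to 20 uM Triacsin C.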
Background: Quantitative high-throughput screening tests each substance at several concentrations.

Assay [9] in a line: qHTS profiling for inhibitors of Plasmodium falciparum proliferation (AID 504749; active = well fitted curve in the direction sought with a large enough effect; an effect the other way counts as inactive or inconclusive;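 also: 0% = DMSO vehicle and full inhibition = artemisinin control; nearly all actives have a fitted effect of over 60% in size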). To be noted: P. falciparum in erythrocytes, SYBR Green DNA, 72 h. The procedure, abridged:
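Parasite proliferation within erythrocytes, 72 h exposure. Endpoint: SYBR Green I fluorescence after overnight lysis at room temperature. Controls: 0.29 uM artemisinin, DMSO.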

In assay [10] the target is Glucocorticoid receptor (Homo sapiens) (UniProt P04150). Kind of assay: GR-GFP Redistribution (AID 450;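 active = compounds whose dose series gives a full or clear partial fitted curve of increased nuclear translocation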; also: potency is read from the fitted curve at half-maximal effect). To be noted: U2OS GR-GFP nuclear translocation, laser cytometry, 2 h.
Sequence of Glucocorticoid receptor (Homo sapiens) (P04150 whole entry, looked up, the tested form may be a part): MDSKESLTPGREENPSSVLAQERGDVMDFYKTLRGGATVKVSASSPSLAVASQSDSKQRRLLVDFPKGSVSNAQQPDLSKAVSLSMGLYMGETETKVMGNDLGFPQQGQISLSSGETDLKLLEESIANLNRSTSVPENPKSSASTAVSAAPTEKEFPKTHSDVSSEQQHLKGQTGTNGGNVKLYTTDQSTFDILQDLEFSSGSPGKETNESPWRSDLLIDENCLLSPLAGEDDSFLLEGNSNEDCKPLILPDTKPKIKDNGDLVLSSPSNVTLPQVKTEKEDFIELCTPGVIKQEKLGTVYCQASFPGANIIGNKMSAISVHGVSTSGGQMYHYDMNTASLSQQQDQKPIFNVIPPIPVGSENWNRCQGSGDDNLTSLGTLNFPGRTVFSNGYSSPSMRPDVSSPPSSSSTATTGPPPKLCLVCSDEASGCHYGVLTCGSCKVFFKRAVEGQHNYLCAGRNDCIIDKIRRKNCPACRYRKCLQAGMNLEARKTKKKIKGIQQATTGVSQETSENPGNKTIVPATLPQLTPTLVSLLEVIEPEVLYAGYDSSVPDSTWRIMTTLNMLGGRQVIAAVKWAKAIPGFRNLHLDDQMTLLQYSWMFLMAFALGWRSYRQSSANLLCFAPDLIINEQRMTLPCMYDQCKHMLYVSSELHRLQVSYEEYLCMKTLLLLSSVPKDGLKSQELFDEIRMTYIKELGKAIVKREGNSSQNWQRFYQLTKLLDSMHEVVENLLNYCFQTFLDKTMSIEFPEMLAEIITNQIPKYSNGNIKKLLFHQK
Assay [11] shares this target. In words: GR-EFC Redistribution (AID 451; calls by dose curve; also: potency is read from the fitted curve at half-maximal effect). To be noted: CHO-K1 GR-EFC translocation, beta-gal luminescence, 2 h. The procedure, abridged: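 CHO-K1 cells stably expressing nuclear-localized β-gal enzyme acceptor and GR fused C-terminally to the enzyme donor fragment; ligand-driven nuclear translocation restores β-gal by complementation. Compounds titrated up to 46 uM final, 2 h at 37 °C; luminescence read.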

Assay [12] addresses Cytochrome P450 3A4 (Homo sapiens) (UniProt P08684). In words: qHTS Assay for Activators of Cytochrome P450 3A4 (AID 885; active = well fitted curve in the direction sought with a large enough effect; an effect the other way counts as inactive or inconclusive; also: nearly all actives have a fitted effect of over 65% in size). To be noted: recombinant CYP3A4, Luciferin-PPXE luminescence, 60 min; series mostly up to 57.1 µM. The gist of the method:
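Quantitative HTS format: compounds preincubated with 20nM human CYP3A4 and Luciferin-PPXE substrate at KM, reaction started by NADPH regeneration, stopped after 60 min, luciferase luminescence read 20 min later.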

Assay [13] has as its target Ubiquitin carboxyl-terminal hydrolase 1 (Homo sapiens) (UniProt O94782). In words: Inhibitors of USP1/UAF1: Pilot qHTS (AID 504865; active = well fitted curve in the direction sought with a large enough effect; an effect the other way counts as inactive or inconclusive;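 also: rhodamine fluorescence freed from ubiquitin-rhodamine substrate followed over time; top concentration of the series differs between compounds; % is scaled to controls: 0 for no effect and ±100 for the full control effect; nearly all actives have a fitted effect of over 35% in size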). To be noted: purified USP1/UAF1, Ub-rhodamine cleavage fluorescence; series mostly up to 54.9 µM. The procedure, abridged: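 In 50mM HEPES pH 7.8 containing 0.5mM EDTA, 1mM TCEP, 0.1 mg/ml BSA and 0.01% Tween-20, 1nM USP1/UAF1 is exposed to compound for 15 min, then Ub-Rho (150nM final) is added and fluorescence is read over time.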

[14] abbreviates: measured here: cell count channel max response.
Setting [15] is: measured here: lipid channel max response.

Sequence of Guanine nucleotide-binding protein G(i) subunit alpha-1 (Homo sapiens) (P63096 whole entry, looked up): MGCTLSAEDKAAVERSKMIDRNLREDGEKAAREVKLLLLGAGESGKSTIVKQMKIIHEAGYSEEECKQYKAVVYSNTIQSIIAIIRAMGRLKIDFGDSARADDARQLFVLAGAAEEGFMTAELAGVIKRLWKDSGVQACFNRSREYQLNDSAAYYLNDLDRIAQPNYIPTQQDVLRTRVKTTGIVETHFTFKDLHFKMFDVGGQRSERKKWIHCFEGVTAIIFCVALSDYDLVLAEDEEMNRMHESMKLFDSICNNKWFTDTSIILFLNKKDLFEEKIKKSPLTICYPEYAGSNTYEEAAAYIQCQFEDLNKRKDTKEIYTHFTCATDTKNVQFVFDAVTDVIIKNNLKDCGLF
Sequence of Ubiquitin carboxyl-terminal hydrolase 1 (Homo sapiens) (O94782 whole entry, looked up): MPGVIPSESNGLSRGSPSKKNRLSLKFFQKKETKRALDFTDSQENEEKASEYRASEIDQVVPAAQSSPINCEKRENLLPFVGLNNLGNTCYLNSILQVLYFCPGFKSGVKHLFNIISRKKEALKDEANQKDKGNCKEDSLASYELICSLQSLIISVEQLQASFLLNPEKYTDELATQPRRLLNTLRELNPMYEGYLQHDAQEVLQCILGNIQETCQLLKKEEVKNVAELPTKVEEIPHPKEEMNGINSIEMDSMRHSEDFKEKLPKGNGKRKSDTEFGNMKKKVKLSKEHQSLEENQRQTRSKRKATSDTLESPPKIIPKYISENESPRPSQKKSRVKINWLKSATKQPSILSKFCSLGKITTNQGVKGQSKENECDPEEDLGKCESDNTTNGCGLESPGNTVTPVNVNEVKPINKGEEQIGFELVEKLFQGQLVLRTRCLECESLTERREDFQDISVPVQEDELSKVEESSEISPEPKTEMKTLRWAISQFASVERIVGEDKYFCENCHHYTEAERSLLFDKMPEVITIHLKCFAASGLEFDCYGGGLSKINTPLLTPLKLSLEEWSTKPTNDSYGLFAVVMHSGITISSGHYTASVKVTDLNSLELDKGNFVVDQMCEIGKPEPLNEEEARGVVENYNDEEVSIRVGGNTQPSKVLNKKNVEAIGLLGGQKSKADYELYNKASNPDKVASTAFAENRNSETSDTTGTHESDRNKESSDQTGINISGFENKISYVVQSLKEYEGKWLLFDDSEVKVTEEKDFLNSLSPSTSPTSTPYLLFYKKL
Sequence of Cytochrome P450 3A4 (Homo sapiens) (P08684 whole entry, looked up): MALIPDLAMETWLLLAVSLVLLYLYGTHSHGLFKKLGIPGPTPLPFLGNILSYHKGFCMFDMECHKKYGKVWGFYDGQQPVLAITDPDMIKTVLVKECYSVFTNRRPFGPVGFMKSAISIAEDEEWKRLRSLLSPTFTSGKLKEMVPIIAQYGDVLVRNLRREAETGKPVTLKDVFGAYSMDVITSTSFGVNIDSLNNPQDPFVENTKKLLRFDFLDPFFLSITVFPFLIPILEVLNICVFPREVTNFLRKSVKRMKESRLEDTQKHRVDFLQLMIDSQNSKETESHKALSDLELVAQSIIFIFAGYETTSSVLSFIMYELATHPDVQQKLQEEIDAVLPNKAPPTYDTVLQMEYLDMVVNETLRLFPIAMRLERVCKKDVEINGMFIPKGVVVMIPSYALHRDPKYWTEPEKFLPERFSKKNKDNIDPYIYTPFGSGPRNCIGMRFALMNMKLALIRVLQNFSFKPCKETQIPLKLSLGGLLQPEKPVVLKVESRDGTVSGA

`CC(C)(C)NC[C@H](O)c1cc(O)cc(O)c1`: the activity change, negative = inhibition in [1] (at 17.2 µM (top of the series)) is -14.7% (inactive); in [1] (at 38 µM (top of the series)), -8.4% (inactive); in assay [3] (at 17.2 µM (top of the series)), -10.3% (inactive); in assay [3] (at 38 µM (top of the series)) it was 0.832% (inactive); in [8] it was -2.66% (inactive). Further, the Potency entry in assay [2], in [5], in [6] and in assay [7] was “inactive” in each case. Further, the activity, negative = inhibition was -0.828% (inactive) in assay [4] (at 17.2 µM (top of the series)); 3.91% (inactive) in assay [4] (at 38 µM (top of the series)); -9.2% (inactive) in assay [9] (at 28.7 µM (top of the series), parasite line A); -17.1% (inactive) in [9] (at 28.7 µM (top of the series), parasite line B). The max response turned out to be 8% in [8] (setting [14]) and 4.68% in assay [8] (setting [15]).
Consider `N[C@H](C(=O)N[C@@H]1C(=O)N2C(C(=O)O)=C(Cl)CS[C@@H]12)c1ccccc1`, for which the activity change, negative = inhibition in [1] (at 17.2 µM (top of the series)) is 6.26% (inactive) and -9.38% (inactive); in assay [1] (at 38 µM (top of the series)) it was -4.53% (inactive); in assay [3] (at 17.2 µM (top of the series)), -10.5% (inactive) and 0.734% (inactive); in assay [3] (at 38 µM (top of the series)), 5.52% (inactive); in assay [8], -0.721% (inactive) and -1.78% (inactive). The Potency result in assay [2], in assay [5], in assay [6], in assay [7], in assay [12] and in assay [13] was “inactive” in each case. Moreover, the activity, negative = inhibition was -10.4% (inactive) and 2.37% (inactive) in assay [4] (at 17.2 µM (top of the series)); 22.7% (inactive) in assay [4] (at 38 µM (top of the series)). For the same molecule, the Potency in [10] was > 46 µM (inactive) and > 20.6 µM (inactive); in assay [11], > 46 µM (inactive) and > 20.6 µM (inactive). For the same molecule, the max response was -2.76% and 11.1% in assay [8] (setting [14]); -3.03% and 9.1% in [8] (setting [15]).
On to `CC(=O)O[C@@H](C)C[N+](C)(C)C`, for which the values for the activity change, negative = inhibition in assay [1] (at 17.2 µM (top of the series)), in assay [1] (at 38 µM (top of the series)) and in assay [8] were 20.9% (inactive), 13.8% (inactive) and -1.12% (inactive), respectively. In addition, the Potency entry in assay [2], in assay [5], in [7] and in [13] was “inactive” in each case. Besides, the activity, negative = inhibition was -1.77% (inactive) in assay [4] (at 17.2 µM (top of the series)); 30.8% (inactive) in assay [4] (at 38 µM (top of the series)); 0.161% (inactive) in assay [9] (at 12.8 µM (top of the series), parasite line A); 7.9% (inactive) in assay [9] (at 12.8 µM (top of the series), parasite line B). Also, the Potency in assay [10] was > 46 µM (inactive) and > 20.6 µM (inactive); in [11] it was > 46 µM (inactive) and > 20.6 µM (inactive). The figures for the max response in [8] (setting [14]) and in assay [8] (setting [15]) were -2.61% and -4.64%, respectively.
`O=C(O)CNC(=O)[C@@H](CS)Cc1ccccc1`: the activity change, negative = inhibition in assay [1] (at 17.2 µM (top of the series)) is 1.14% (inactive); in assay [1] (at 38 µM (top of the series)), -1.37% (inactive); in [3] (at 17.2 µM (top of the series)) it was 3.12% (inactive); in assay [3] (at 38 µM (top of the series)), -2.03% (inactive); in [8], -1.09% (inactive). In addition, the Potency result in assay [2], in [5], in assay [6] and in assay [7] was “inactive” each time. Besides, the activity, negative = inhibition in assay [4] (at 17.2 µM (top of the series)) is 14.5% (inactive); in [4] (at 38 µM (top of the series)), 26.3% (inactive). Besides, the Potency in assay [10] was > 46 µM (inactive) and > 20.6 µM (inactive); in assay [11], > 46 µM (inactive) and > 20.6 µM (inactive). Besides, the max response in assay [8] (setting [14]) was -2.84%; in assay [8] (setting [15]), -4.92%.
